# Test results as given in ChEMBL document CHEMBL3988442, “University of Dundee, Small-Polar-MMV Screening Library” (2021).
# For some assays here: Entries with a potency or affinity are not part of this list.
# What was measured:
# Set-up in all cases: scale not given: direction of the effect not stated beside the values
# [1] = target: Protein translocase subunit SecA (Escherichia coli (strain K12)) (UniProt P10408); assay: Assay to Identify E. coli SecA ATPase Inhibitors; format: functional; conditions: 30 µM
# Protein translocase subunit SecA (Escherichia coli (strain K12)), sequence (P10408 whole entry): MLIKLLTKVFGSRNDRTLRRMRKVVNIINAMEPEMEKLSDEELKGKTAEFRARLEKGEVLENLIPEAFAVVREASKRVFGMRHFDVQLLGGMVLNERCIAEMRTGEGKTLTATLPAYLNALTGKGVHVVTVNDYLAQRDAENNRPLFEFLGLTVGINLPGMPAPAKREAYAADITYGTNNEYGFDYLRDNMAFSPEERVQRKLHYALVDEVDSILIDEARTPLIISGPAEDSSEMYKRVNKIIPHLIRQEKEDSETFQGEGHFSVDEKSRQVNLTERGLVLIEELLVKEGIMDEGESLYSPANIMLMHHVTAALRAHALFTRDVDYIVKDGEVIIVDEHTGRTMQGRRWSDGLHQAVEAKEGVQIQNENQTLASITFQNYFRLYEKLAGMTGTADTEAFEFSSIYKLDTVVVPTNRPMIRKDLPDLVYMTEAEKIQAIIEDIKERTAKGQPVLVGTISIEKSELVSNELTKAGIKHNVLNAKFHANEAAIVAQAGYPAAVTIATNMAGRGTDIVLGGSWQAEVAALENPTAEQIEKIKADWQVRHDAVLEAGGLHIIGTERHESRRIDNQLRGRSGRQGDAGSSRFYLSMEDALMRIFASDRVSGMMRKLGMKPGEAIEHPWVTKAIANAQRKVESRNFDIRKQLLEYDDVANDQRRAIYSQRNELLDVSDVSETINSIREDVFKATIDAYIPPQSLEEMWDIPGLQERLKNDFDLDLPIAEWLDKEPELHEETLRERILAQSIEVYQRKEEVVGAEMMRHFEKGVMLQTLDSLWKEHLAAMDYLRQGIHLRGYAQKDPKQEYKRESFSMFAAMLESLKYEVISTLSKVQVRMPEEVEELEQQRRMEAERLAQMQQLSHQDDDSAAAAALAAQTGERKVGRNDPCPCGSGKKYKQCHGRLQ
# [2] = target: T1, Ubiquitin-activating enzyme e1, putative (Leishmania donovani (strain BPK282A1)) (UniProt E9BSI1); assay: Leishmania donovani Ubiquitin Activating Enzyme (LdE1); format: functional; conditions: 30 µM
# T1 sequence (whole entry): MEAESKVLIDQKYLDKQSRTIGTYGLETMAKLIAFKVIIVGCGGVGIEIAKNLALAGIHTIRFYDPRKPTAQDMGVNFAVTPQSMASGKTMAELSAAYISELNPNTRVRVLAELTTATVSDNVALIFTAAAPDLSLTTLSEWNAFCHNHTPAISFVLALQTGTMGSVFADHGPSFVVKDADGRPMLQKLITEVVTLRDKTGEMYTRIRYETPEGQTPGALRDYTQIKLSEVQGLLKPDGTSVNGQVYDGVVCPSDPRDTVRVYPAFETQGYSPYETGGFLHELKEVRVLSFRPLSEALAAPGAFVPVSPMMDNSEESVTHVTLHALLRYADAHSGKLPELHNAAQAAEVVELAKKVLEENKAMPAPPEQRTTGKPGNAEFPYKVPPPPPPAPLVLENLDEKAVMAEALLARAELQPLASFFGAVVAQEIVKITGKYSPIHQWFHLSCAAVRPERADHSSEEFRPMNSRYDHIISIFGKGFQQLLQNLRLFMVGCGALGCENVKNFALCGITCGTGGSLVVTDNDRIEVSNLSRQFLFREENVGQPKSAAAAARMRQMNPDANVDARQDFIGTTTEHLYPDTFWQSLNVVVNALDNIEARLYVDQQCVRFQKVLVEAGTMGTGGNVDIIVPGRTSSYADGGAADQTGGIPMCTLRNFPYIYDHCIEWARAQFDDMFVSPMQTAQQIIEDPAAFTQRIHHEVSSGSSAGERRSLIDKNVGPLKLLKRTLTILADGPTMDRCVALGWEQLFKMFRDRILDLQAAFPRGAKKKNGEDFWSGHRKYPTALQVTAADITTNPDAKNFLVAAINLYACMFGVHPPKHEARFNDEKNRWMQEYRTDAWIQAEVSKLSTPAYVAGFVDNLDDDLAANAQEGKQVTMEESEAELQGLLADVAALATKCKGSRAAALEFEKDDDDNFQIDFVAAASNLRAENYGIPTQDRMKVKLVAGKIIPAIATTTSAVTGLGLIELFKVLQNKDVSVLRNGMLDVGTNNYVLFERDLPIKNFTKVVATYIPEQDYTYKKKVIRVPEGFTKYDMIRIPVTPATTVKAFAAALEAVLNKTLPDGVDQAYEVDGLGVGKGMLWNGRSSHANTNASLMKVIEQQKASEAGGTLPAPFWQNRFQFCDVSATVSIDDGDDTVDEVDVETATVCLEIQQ
# [3] = target: Sialic acid-binding Ig-like lectin 9 (Homo sapiens) (UniProt Q9Y336); assay: Hs-Siglec9 ALPHAscreen SOP 20170721; conditions: 10 µM
# Sialic acid-binding Ig-like lectin 9 (Homo sapiens), sequence (Q9Y336 whole entry): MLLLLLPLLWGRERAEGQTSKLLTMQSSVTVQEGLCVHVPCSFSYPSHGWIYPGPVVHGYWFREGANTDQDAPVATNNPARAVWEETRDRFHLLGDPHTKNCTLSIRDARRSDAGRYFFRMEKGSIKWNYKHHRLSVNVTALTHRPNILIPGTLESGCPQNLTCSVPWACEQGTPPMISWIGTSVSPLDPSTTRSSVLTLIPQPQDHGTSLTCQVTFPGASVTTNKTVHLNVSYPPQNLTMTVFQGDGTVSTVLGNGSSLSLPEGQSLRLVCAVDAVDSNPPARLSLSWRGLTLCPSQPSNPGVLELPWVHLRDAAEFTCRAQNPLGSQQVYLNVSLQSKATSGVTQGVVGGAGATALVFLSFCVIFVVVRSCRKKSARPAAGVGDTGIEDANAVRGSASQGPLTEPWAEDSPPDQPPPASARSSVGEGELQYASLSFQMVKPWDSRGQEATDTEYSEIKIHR
# [4] = test system: Trypanosoma cruzi; assay: Trypanosoma cruzi phosphomannomutase and mannose-1-phosphate guanylyltransferase assay; format: functional; conditions: 10 µM
# [5] = target: T2, Arginase-2, mitochondrial (Homo sapiens) (UniProt P78540); assay: in vitro enzyme assay to detect the production of urea directly proportional to the activity of Arginase II; format: functional; conditions: 33.3 µM; also: in the data most compounds retested in dose-response had high values
# T2 sequence (whole entry): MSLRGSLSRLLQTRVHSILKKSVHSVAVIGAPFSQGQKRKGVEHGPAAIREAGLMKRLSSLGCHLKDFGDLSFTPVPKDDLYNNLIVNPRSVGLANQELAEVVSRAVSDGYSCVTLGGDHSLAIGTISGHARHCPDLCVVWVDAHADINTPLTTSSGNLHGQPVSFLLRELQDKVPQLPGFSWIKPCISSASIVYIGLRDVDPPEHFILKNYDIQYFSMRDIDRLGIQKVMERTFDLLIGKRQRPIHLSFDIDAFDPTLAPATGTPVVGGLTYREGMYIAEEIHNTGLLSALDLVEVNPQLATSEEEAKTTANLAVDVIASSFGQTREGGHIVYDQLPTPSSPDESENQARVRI
# [6] = target: T3, Proteasome subunit beta (Trypanosoma cruzi) (UniProt O96673); assay: Trypanosoma cruzi proteasome chymotrypsin-like activity (TcProtChymo) assay.; also: in the data most compounds retested in dose-response had high values; format: functional; conditions: 9.37 µM
# T3 sequence (whole entry): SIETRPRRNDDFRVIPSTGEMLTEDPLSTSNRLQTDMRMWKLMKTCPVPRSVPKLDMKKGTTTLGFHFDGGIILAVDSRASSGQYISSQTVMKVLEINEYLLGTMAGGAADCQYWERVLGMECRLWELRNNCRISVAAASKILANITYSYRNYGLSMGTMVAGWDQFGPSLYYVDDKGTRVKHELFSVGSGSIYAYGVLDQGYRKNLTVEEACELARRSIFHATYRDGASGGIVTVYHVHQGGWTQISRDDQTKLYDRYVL
# [7] = species on record: Homo sapiens; assay: To identify inhibition of the IFN signalling (Jak-Stat) pathway via expression of an eGFP reporter gene under the control of an IFN-stimulated response element (ISRE) containing MxA promoter.; format: functional; conditions: 30 µM
# [8] = target: T4, Tyrosyl-tRNA synthetase, putative (Trypanosoma cruzi (strain CL Brener)) (UniProt Q4DSP6); assay: Trypanosoma cruzi tyrosyl tRNA synthetase (TcYRS) _High Tyrosine SOP; format: functional; conditions: 30 µM; also: in the data most compounds retested in dose-response had high values
# T4 sequence (whole entry): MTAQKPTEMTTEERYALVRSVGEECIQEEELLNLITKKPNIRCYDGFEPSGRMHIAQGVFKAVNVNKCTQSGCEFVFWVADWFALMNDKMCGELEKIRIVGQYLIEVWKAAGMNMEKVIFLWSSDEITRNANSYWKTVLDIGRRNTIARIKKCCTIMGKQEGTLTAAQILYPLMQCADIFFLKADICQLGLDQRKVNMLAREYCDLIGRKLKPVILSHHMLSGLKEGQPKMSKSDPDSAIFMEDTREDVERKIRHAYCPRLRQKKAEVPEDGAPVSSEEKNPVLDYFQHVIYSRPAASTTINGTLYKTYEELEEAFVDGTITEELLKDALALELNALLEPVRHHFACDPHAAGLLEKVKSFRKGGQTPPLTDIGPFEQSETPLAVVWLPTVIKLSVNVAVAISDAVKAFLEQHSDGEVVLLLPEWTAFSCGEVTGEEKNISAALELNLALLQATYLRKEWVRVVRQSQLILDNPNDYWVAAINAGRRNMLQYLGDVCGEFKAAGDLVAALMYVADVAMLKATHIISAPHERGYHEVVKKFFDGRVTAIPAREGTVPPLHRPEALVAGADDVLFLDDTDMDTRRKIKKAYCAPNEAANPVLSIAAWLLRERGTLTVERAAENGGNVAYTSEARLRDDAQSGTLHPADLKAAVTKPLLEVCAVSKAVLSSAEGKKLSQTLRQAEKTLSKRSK
# [9] = target: T4, Tyrosyl-tRNA synthetase, putative (Trypanosoma cruzi (strain CL Brener)); assay: Trypanosoma cruzi tyrosyl tRNA synthetase (TcYRS) SOP; format: functional; conditions: 30 µM
# [10] = target: Chromo domain-containing protein 1 (Saccharomyces cerevisiae (strain ATCC 204508 / S288c) (Baker's yeast)) (UniProt P32657); assay: ScCHD-1 Enzyme Inhibition Assay; format: functional; conditions: 30 µM; also: in the data most compounds retested in dose-response had high values
# Chromo domain-containing protein 1 (Saccharomyces cerevisiae (strain ATCC 204508 / S288c) (Baker's yeast)), sequence (P32657 whole entry, the tested form may be a part): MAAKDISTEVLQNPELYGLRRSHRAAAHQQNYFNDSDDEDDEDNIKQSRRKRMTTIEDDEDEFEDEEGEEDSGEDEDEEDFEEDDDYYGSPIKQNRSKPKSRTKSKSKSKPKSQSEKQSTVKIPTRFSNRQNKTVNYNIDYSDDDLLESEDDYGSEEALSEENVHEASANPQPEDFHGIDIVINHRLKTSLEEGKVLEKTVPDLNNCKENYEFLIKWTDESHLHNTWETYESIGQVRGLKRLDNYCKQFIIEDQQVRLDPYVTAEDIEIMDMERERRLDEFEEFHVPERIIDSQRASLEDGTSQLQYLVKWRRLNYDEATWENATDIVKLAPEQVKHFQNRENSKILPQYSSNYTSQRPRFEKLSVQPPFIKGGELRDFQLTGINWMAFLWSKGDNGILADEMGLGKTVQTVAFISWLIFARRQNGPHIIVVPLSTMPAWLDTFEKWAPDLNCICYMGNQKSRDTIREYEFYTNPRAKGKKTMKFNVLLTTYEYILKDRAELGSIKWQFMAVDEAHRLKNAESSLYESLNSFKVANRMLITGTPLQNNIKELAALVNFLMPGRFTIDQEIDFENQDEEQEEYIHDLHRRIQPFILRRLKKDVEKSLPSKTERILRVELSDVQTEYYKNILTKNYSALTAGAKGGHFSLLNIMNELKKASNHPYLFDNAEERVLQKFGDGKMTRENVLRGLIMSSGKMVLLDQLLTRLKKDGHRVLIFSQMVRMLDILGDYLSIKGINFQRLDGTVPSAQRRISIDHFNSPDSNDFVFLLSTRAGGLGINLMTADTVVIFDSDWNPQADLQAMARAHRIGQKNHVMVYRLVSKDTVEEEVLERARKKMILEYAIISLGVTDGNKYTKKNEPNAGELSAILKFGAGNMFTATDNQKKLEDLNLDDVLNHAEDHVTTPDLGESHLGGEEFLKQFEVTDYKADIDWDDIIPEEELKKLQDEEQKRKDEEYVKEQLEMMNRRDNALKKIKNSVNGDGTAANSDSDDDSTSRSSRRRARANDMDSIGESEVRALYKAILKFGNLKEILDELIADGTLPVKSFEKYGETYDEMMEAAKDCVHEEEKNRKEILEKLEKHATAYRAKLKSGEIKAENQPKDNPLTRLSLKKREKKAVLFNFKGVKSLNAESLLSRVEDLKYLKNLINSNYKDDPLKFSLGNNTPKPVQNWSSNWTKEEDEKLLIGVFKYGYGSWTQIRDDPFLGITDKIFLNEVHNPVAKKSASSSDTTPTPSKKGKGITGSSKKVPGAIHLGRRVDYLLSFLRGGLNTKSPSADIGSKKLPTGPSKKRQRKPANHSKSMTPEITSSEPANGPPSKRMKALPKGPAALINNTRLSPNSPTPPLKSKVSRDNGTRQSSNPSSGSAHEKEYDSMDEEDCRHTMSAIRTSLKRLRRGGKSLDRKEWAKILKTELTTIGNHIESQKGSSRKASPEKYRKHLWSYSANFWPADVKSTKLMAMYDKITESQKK
Compound,Percent Effect [1] [%],Percent Effect [2] [%],Percent Effect [3] [%],Percent Effect [4] [%],Percent Effect [5] [%],Percent Effect [6] [%],Percent Effect [7] [%],Percent Effect [8] [%],Percent Effect [9] [%],Percent Effect [10] [%]
COc1cccc(OCC2CCCN(C(C)=O)C2)c1 (stereo not given),-1.78,14.7,-3.67,-0.395,-3.1,25.4,8.14,2.12,15,-24.1
O=C(Nc1cccc(N2CCCC2)c1)C1CCCN1c1nccs1 (stereo not given),-2.06,-15.4,6.8,8.92,-1.23,1.79,-2.5,8.13,-1.21,-2.52
Cc1cc(-c2nn(C)c(Cl)c2CN2CCOCC(O)C2)no1 (stereo not given),-4.83,13.5,10,4.37,15.7,13,15.5,2.66,17.1,-4.79
CN(Cc1nc2c(cnn2C)c(=O)[nH]1)Cc1ccc(F)cc1F,-0.314,20.5,-17.8,2.72,-2.05,16.8,3.63,7.18,25.3,-5.98
O=C1CCCN1Cc1nnc2n1CCN(Cc1ccoc1)CC2,-6.7,9.09,-2.11,-3.94,1.83,0.601,26.1,-1.93,-2.5,-3.88
CCc1noc(C(C)N2CCN(Cc3nnc(C4CC4)o3)CC2)n1 (stereo not given),-3.4,2.67,-2.35,0.402,-1.77,-3.31,-5.04,0.526,0,-5.5
CN(C)C[C@H]1OC[C@@H]2CCN(S(=O)(=O)c3cccs3)C[C@@H]21,-10.2,1.3,12.5,-2.43,-2.43,2.56,0.627,-0.526,-2.56,19.4
Cc1noc(C)c1C(=O)N1CC[C@H]2C[C@@H](c3ccncn3)O[C@@H]2C1,-7.73,6.49,0.544,-1.46,-2.43,11.7,-4.26,5.79,15.4,-2
COc1ccc(CN2CCC3(CC2)NC(=O)CC3c2ccncc2)cc1 (stereo not given),-7.89,-6.49,3.29,-2.43,-4.05,9.27,5.38,-0.526,2.56,-1.91
Cc1cc(CNc2cc(Cl)ccc2Cl)no1,-0.772,0,3.56,4.79,0,4.69,8.6,-11,6.02,-0.0633
O=C1C(NCc2nnc3n2CCCC3)CCN1CC(F)(F)F (stereo not given),-2.08,2.56,-21.5,8.73,-2.05,1.79,4.98,1.44,8.43,-0.359
CCN1CCN(c2ccc(CNC(=O)c3ccc(Cl)o3)cn2)CC1,-0.96,21.3,-3.96,2.41,6.21,18.4,0.841,7.89,15.4,-10.4
Cc1cnn(C2CCCN(C(=O)c3cc(C4CC4)on3)C2)c1 (stereo not given),-4.9,10.3,-6.25,5.16,0.82,-0.939,-0.883,4.31,10.8,-1.27
Cc1ccc(NC(=O)C2CSCN2C(=O)c2cc[nH]n2)c(C)c1 (stereo not given),-2.87,5.13,9.07,4.79,-0.41,0.768,-8.73,3.35,20.5,-1.03
COc1cccc(CN2CCC3(CCN(C(=O)[C@H]4CCCO4)CC3)C2)c1,-2.54,22.1,-5.6,0.188,0,12.6,-14.8,10.6,-2.5,-10.4
Cc1ncccc1O[C@H]1CCN(C(=O)Cc2cccs2)CC[C@@H]1O,-5.37,17.3,6.84,1.18,-0.443,10.8,7.57,6.35,15,-22.2
CC(=O)N(Cc1noc(C)n1)C1CCN(CCOc2ccccc2)C1 (stereo not given),-2.68,13,0.712,-1.68,-0.615,17.9,-1.33,7.84,21.2,-7.28
CCc1nc(C2CCCN2C(=O)c2ccc3c(c2)nnn3CC)no1 (stereo not given),-3.49,0,5.14,-1.41,0,3.99,11.6,2.63,0,-12.3
Cn1cc(C(=O)N2CCCC(n3cccn3)C2)c2ccccc21 (stereo not given),-1.25,8,-2.42,-5.62,7.09,3.65,9.06,2.63,5.13,-11.9
CCc1ccc(O)c(C(=O)NC2CCN(Cc3ccncc3)CC2)c1,-1.01,12.8,-9.09,-4.98,1.64,5.55,44.9,1.44,8.43,-6.65
Cc1cc(-c2cnn(CCNC(=O)C3CC3)c2C2CC2)on1,-4.16,4,-5.41,-1.77,-1.77,5.91,17.8,-3.17,0,-25.2
CCc1n[nH]c(C2CN(C(=O)c3nc(C)n4ccccc34)CCO2)n1 (stereo not given),-2.26,13,11.1,-1.49,10,9.82,-10.3,4.9,16.5,-11
CCc1cc(C(=O)N2CCC(Nc3ccc(C)nn3)CC2)sc1C,-4.07,10.7,-0.268,3.61,-4.88,2.8,4.58,5.79,7.69,-9.15
